VACV Venus inh – inhibitors of vaccinia virus (Venus reporter); Vaccinia virus Venus reporter expression, fluorescence; Potency, µM (highest dose often 36.5 µM), inactives show at the highest dose activity change, negative = inhibition, actives largely listed as inhibitors; actives 0.46% (n = 330,000); calls by dose curve; tested in A549 cells; also: nearly all actives have a fitted effect of over 30% in size
Pf growth 96h – P. falciparum growth inhibition at 96 hours; P. falciparum luciferase reporter growth, 96 h; AID 504834; actives 6.9% (n = 320,000); Potency, µM (doses to about 28.7 µM), for inactives: at the highest dose activity change, negative = inhibition, hits mostly inhibitors
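96 h incubation, 37 C, 5% CO2, of luciferase-reporter P. falciparum-infected RBCs (2% hematocrit, 0.05% parasitemia final) with test compounds; endpoint luminescence.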
Pf growth 48h – P. falciparum growth inhibition at 48 hours (one generation); P. falciparum luciferase growth in erythrocytes, 48 h; Potency, µM (doses to about 28.7 µM), for the others: at the highest dose activity change, negative = inhibition, hits mostly inhibitors; actives 5.9% (n = 310,000)
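Luciferase-expressing P. falciparum in infected erythrocytes (2% hematocrit, 0.1% parasitemia final) in RPMI 1640/0.5% Albumax were exposed to compound for 48 hours at 37 C, 5% CO2; growth read as luminescence.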
AMA1 RON2 block – AMA1-RON2 (P. falciparum) interaction inhibition; AlphaScreen AMA1-biotinylated RON2 peptide binding; Potency, µM (top dose mostly 58.2 µM), without a hit: top-dose activity change, negative = inhibition, hits mostly inhibitors; actives 0.2% (n = 360,000); AID 720542;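 also: 0% = vehicle wells and -100% = peptide control; nearly all actives have a fitted effect of over 45% in size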
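AMA1 (3D7) with his tag at 25 nM final met compounds first, then biotinylated RON2 peptide at 25 nM; detection used donor plus acceptor beads, 10 µg/mL apiece, read by AlphaScreen after 30 min at room temperature.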
Vaccinia mCherry – vaccinia inhibition (mCherry reporter) | actives 0.63% (n = 310,000) | AID 720579 | Vaccinia virus mCherry reporter infection, fluorescence | Potency, µM (doses to about 36.5 µM), inactives show top-dose activity change, negative = inhibition, hits mostly inhibitors; calls by dose curve; tested in A549 cells; also: nearly all actives have a fitted effect of over 35% in size
The depositor's hits bear a star; i = inactive; ? = inconclusive; / = no result shown; ! = not active in a repeat; [ ] = another dose, or the depositor's remark. Sampled rows, rich in hits. Any-hit rate of the full collection: about 8.7%. Unless noted, calls follow the shape of the dose curve; as a rule, active = well fitted curve in the direction sought with a large enough effect; inconclusive = small, poorly fitted or top-dose-only effect, or another doubt; inactive = no such curve, though single readings can be large; an effect the other way counts as inactive or inconclusive. Unless noted, % is scaled to controls: 0 for no effect and ±100 for the full control effect; potency is read from the fitted curve at half-maximal effect.

SMILES	VACV Venus inh	Pf growth 96h	Pf growth 48h	AMA1 RON2 block	Vaccinia mCherry
COc1ccc(N2CCN(c3cc(C)c4ccc(O)cc4n3)CC2)cc1	-18.2%	125.9%	13.1µM*	-27.8%	?
CCCC1(C(=O)OC)NC(c2ccc(OC)c(OC)c2)C2C(=O)N(c3ccc4c(c3)OCO4)C(=O)C21 (stereo not drawn)	/	80.3%	/	5.4%	/
CCCN1CNc2c(c(=O)[nH]c(=S)n2CCc2ccccc2C)C1	-3.1%	/	/	/	-12.8%
COc1ccccc1N(C)S(=O)(=O)c1ccc(C(=O)Nc2nc(C)c(C(C)=O)s2)cc1	/	?	11.7µM*	-4.6%	/
COC(=O)C1=C(c2cccc(OCc3ccccc3)c2)C[C@@H]2CC[C@H]1N2C(=O)NCCN1CCOCC1	-24.1%	5.22µM*	?	-7.9%	-9.6%
COc1ccccc1NS(=O)(=O)c1cc(C(=O)N2CCCC2)ccc1F	-5.2%	?	3.29µM*	0.0%	-10.8%
OC(CN1CC=C(c2ccccc2)CC1)c1ccccc1 (stereo not drawn)	-4.5%	?	?	-17.6%	-24.7%
O=C(NC1CCCCC1)C(c1ccco1)N(Cc1cccnc1)C(=O)C1COc2ccccc2O1 (stereo not drawn)	5.4%	-29.3%	?	-2.0%	-15.6%
NC(=S)NN=C1CCCCCCCC1	?	/	/	41.1%	?
COC(=O)C1=C(c2ccc(-c3ccccc3)c(F)c2)C[C@@H]2CC[C@H]1N2C(=O)NCc1cccc2ccccc12	-27.4%	1.04µM*	1.17µM*	0.8%	-11.9%
Cc1ccc(C)c(OC(=O)CSc2nnc(-c3ccc4c(c3)OCO4)o2)c1	-13.2%	/	/	/	-10.0%
CCOc1ccc(CCNC(=O)CCSCc2ccc(Cl)cc2)cc1OCC	-4.8%	/	/	/	-10.5%
COc1ccc(CNC(=S)Nc2cc(C)cc(C)c2)cc1	-17.2%	?	?	30.1%	-14.6%
Nc1ccc2ccccc2c1N=Nc1ccccc1	-9.1%	/	/	17.8µM*	?
COc1cc(/C=C/C(=O)c2ccc([N+](=O)[O-])o2)ccc1O	?	?	13.1µM*	21.5%	?
COc1cc(/C=C/C(=O)OCC(=O)NC(=O)NC23CC4CC(CC(C4)C2)C3)ccc1OCC#N	?	?	14.7µM*	-2.8%	-12.0%
Cc1cccc(NC(=O)c2ccco2)c1C	/	10.4µM*	4.0%	0.0%	/
Cc1ccc(Nc2nc(NCc3ccco3)c3ccccc3n2)cc1	11.2µM*	-24.5%	-20.5%	-25.9%	?
COCCNC(=O)C1CCN(Cc2cc3ccccc3n2Cc2ccc(C)cc2)CC1	-6.8%	/	/	/	-8.4%
COc1cc(-c2cc3nc(C)c(C)c(=O)n3[nH]2)cc(OC)c1OC	0.0%	96.7%	10.4µM*	-0.7%	i
COc1cc(CN2CCCC(C(=O)c3ccc(C(C)(C)C)cc3)C2)cc(OC)c1O (stereo not drawn)	-20.8%	36.3%	6.57µM*	-9.5%	?
COc1ccc(CNC(=O)CC(C)S(=O)(=O)c2ccc3c(c2)NC(=O)CO3)cc1 (stereo not drawn)	/	?	-11.2%	-10.7%	/
Cc1ccc(S(=O)(=O)N2CCCC2=O)c(C)c1N(C)S(C)(=O)=O	-13.0%	8.28µM*	1.3%	4.1%	-20.4%
OCCNc1nc(Nc2ccc(Br)cc2)nc2ccccc12	-24.8%	?	0.928µM*	-8.7%	?
COc1cccc(C2(CC(=O)N3CCCOc4c(cccc4OC)C3)CC(=O)N(C)C2=O)c1 (stereo not drawn)	-11.8%	/	/	/	i
SMILES	VACV Venus inh	Pf growth 96h	Pf growth 48h	AMA1 RON2 block	Vaccinia mCherry
COc1ccc(CCNC(=O)c2ccc3c(c2)N(Cc2ccccc2)CCS3)cc1OC	-2.8%[7.34 µM]	?	-24.2%	-21.3%	3.1%[7.34 µM]
C/C=C(\C)C(=O)N[C@@H](c1ccccc1)[C@@H](O)C(=O)O[C@H]1C[C@@]2(O)[C@@H](OC(=O)c3ccccc3)C3[C@](C)(C(=O)[C@H](OC(C)=O)C(=C1C)C2(C)C)[C@@H](O)C[C@H]1OC[C@@]31OC(C)=O (stereo partly drawn)	-22.4%	0.0329µM*	?	0.0%	-20.3%
O=C1c2ccccc2-c2n[nH]c3cccc1c23	-16.1%	?	-4.4%	-0.3%	11.2µM*!
COc1cccc(C(=O)OCCCN(C)C)c1	-15.3%	32.4%	13.1%	-5.5%	-10.7%
COc1cc2c(NC3CCN(C)CC3)nc(N3CCCN(C)CC3)nc2cc1OCCCN1CCOCC1	8.91µM*	/	/	/	?
Cn1c(-c2cc(Cl)ccc2O)nc2c1c(=O)[nH]c(=O)n2Cc1ccccc1	-21.7%	10.4µM*	?	5.4%	-18.0%
Cc1ccc(C)n1-c1cc([N+](=O)[O-])ccc1-n1ccnc1	-11.5%	?	11.7µM*	-0.1%	-10.9%
COc1cc(-c2nnc(NC(=O)CCS(=O)(=O)c3ccccc3)o2)cc(OC)c1OC	5.62µM*	-5.5%	-5.8%	53.2%	3.55µM*
CC(C)c1ccc(C2N3CC4(C)CN2CC(c2ccccc2)(C3)C4=O)cc1 (stereo not drawn)	-7.5%	/	/	/	-8.1%
CCc1nn(CC(=O)NCc2cccc(OC)c2OC)c(=O)c2cc3occc3n12	-5.7%	/	/	/	-5.9%
O=C(Nc1ccc(N2CCC(c3ccccc3)C2)c(C(=O)O)c1)c1ccc(Cl)cc1 (stereo not drawn)	-12.4%	/	/	/	-10.0%
CCN(CC)CC#CCC(O)(c1ccccc1)C1CCCCC1 (stereo not drawn)	-8.3%	177.2%	14.5%	-8.5%	-15.8%
COc1ccc(C2(CNC(=O)c3cc(OC)c(OC)c(OC)c3)CCCC2)cc1OC	-3.0%	/	/	-5.3%	-12.5%
COc1cn(CC(=O)Nc2ccc(F)cc2)c(CN2CCCCC2)cc1=O	-7.6%	/	/	/	-13.2%
CC(C)CC(=O)Nc1cc2c3c(c1)C(C)C(=O)N3CCC2 (stereo not drawn)	/	22.5%	4.9%	7.9%	/
O=C(NCc1ccc(F)cc1)C(=O)NCC(c1cccs1)S(=O)(=O)c1cccs1 (stereo not drawn)	3.1%	/	/	/	-14.3%
CCOc1ccccc1CN1C(=O)NC(C)(c2ccccc2)C1=O (stereo not drawn)	/	9.28µM*	0.0%	3.5%	/
CCNC(=O)CON=C1c2ccccc2-c2ccccc21	-14.4%	-8.5%	8.1%	-6.1%[2.32 µM]	-11.5%
CCOC(=O)N1CCC(NC(=O)c2ccc3c(c2)N(Cc2ccc(F)cc2)CCS3)CC1	-17.7%	?	4.65µM*	-17.6%	-18.6%
CCOc1ccc(-n2c(SCC(=O)c3ccccc3)nc3c([nH]c4ccccc43)c2=O)cc1	3.3%	/	/	/	-14.1%
CCC(=O)c1cc2c(cc1NC(=O)c1ccccc1)OCCO2	-5.5%	46.5%	/	-1.2%	-24.8%
CCCCN(C)CCNC(=O)c1ccc(Cn2c(=S)[nH]c3ccc(Br)cc3c2=O)cc1	-12.1%	10.4µM*	?	51.5%	i
Cc1nc(N2CCOCC2)c2c(C(=O)N(C)c3ccccc3)c(C)oc2n1	-10.8%	/	/	/	-0.9%
COc1ccc2c(C)cc(N3CCN(c4ccc(F)cc4)CC3)nc2c1	-10.5%	/	?	-9.8%	-1.9%
COc1cc(-c2nc(Cn3nnc(C(=O)Nc4ccccc4C)c3C)c(C)o2)cc(OC)c1OC	-4.7%	/	/	/	-9.1%
CCn1cc(/C=C(\NC(=O)c2ccc(C)cc2)C(=O)NCCCn2ccnc2)c2ccccc21	1.6%	/	/	/	4.6%
O=C(N/N=C/c1cccc([N+](=O)[O-])c1)C1CC1c1ccccc1 (stereo not drawn)	-16.5%	11.7µM*	0.0%	9.0%	?
